Compounds with a hit are over-represented: about 0.61% of the library has one in this group of screens.
CatG inh: blocks human cathepsin G enzyme activity | P08311 | purified enzyme, AMC-tetrapeptide fluorescence, pooled mixtures | inhibition, % at 5 µM (by protocol) | 62,000 compounds, 0.2% hits;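 active means inhibition above 20% in each of the two mixture wells holding the compound; inactive means inhibition of 20% or less in either well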
FXIIa mix inh: blocks human factor XIIa in pooled compound mixtures; purified FXIIa, fluorogenic substrate; inhibition, % at 5 µM; 62,000 compounds, 0.2% hits; P00748
Target sequence (P00748 20-372 limits assumed): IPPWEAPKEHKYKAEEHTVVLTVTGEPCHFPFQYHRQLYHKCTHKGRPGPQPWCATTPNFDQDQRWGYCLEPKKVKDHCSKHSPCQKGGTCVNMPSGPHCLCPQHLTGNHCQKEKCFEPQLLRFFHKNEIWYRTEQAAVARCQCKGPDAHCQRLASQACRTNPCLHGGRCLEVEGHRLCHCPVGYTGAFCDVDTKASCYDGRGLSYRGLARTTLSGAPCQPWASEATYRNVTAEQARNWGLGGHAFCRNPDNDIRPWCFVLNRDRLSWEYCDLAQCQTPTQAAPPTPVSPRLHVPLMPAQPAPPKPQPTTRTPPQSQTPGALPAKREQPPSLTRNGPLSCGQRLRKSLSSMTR
Target sequence (P00748 373-615 limits assumed): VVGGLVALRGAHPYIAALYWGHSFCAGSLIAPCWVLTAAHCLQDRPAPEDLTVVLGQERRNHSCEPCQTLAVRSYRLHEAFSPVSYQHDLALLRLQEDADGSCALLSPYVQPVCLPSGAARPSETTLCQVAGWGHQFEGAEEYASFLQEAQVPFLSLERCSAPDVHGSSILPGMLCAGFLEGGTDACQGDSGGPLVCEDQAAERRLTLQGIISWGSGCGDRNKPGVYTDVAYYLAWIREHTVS
C1s block: blocks human complement C1s protease activity; 62,000 compounds, 0.16% hits; purified C1s, fluorogenic AMC substrate, pooled mixtures; P09871; mean inhibition % of two 10-compound mixtures (stronger effect = higher value), % at 5 µM (by protocol);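 active means inhibition above 20% in each of the two 10-compound mixture wells holding the compound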
FXIa inh mix: blocks human factor XIa in pooled compound mixtures. P03951. purified FXIa, fluorogenic substrate. inhibition, % at 5 µM. 62,000 compounds, 0.19% hits. AID 680;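 further: each value is inhibition by a whole ten-compound pool holding the compound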
Hits are given with their value; – = inactive. Unless noted, no stated cut-off is given here; in the data, active means inhibition above about 20% (passing the limit was not always enough); inactive means the rest.

SMILES | CatG inh | FXIIa mix inh | C1s block | FXIa inh mix
Cc1ccc(C)c(/C(O)=C2\C(=O)C(=O)N(Cc3cccnc3)C2c2cccnc2)c1 (stereo not drawn) | – | – | – | –
Cc1ccc(NC2=NCC(=O)N2Cc2ccc3c(c2)OCO3)cc1 | – | – | – | –
O=C(NCc1cccs1)c1cc(-c2cccs2)on1 | 34 | – | – | –
COc1ccc(OC)c(-c2cc(C(=O)Nc3c(C)nn(Cc4ccc(Cl)cc4)c3C)no2)c1 | – | – | – | –
CCc1c(C(C)O)oc2ccc3c(C)cc(=O)oc3c12 (stereo not drawn) | – | – | – | –
O=C(NC1CCCCC1)c1noc2c1CCCCC2 | – | – | – | –
O=c1oc(-c2ccco2)nc2ccccc12 | 74 | – | 48 | –
O=CN(Cc1ccco1)C1(C(=O)NC2CCCCC2)CCCCC1 | – | 33 | – | –
Cc1noc(C)c1COC(=O)c1ccccc1Oc1ccccc1 | – | – | – | –
COc1cc(-c2nnc(SCC(=O)c3cc(C)n(CC4CCCO4)c3C)o2)cc(OC)c1OC (stereo not drawn) | – | – | 22 | –
Cc1ccc(NC(=O)Cc2nn(C)c(=O)c3ccccc23)cc1F | 21 | 20 | – | –
O=C1NC(=O)C(CC(=O)N(Cc2ccco2)C2(C(=O)NC3CCCCC3)CCCCC2)N1 (stereo not drawn) | – | – | – | –
COCCNC(=O)c1noc2c1CCc1cc(OC)ccc1-2 | 50 | – | – | –
CCn1c(SCC(=O)c2c(N)n(C)c(=O)n(C)c2=O)nc2sc(C)c(C)c2c1=O | – | – | 33.4 | –
O=c1cc(N2CCc3ccccc3C2)[nH]c(=O)n1C1CCCCC1 | – | 35 | – | –
CCOC(=O)c1sc2nc(SCC#N)n(CC3CCCO3)c(=O)c2c1C (stereo not drawn) | – | – | – | 22.5
CCc1nnc(NC(=O)c2cnccn2)s1 | – | – | – | 21
O=C(Nc1ccccc1C(F)(F)F)N1CCCCCC1 | – | – | – | –
NC(=O)c1ccccc1NC(=O)CN1CCOCC1 | – | – | – | 20
O=C(c1csc2c1CCCC2)n1cccn1 | 48 | – | 52 | 45
CCC(=O)Nc1cccc(-c2nc3ccccc3c(=O)o2)c1 | 59 | – | 37 | –
Cc1sc(NC(=O)c2ccco2)c(CN2CCN(c3ccccn3)CC2)c1C | – | – | – | 46.4
CC(C)CN(CC(C)C)S(=O)(=O)N1CCC(C(=O)NCc2ccc(F)cc2)CC1 | – | – | 24 | –
COc1ccc2c(c1)CCc1c(C(=O)NC3CCCCC3)noc1-2 | 74 | – | – | –
CN(CC(=O)NC1CCCc2ccccc21)S(=O)(=O)c1ccc2c(c1)c(=O)n(C)c(=O)n2C (stereo not drawn) | – | 26 | – | –
SMILES | CatG inh | FXIIa mix inh | C1s block | FXIa inh mix
Cc1ccsc1/C=c1\sc2ncnn2c1=O | 43 | – | – | –
CCOC(=O)c1ccc(CSc2nnc(N)s2)cc1 | – | – | – | –
Cc1cccc(C)c1NC(=O)CSc1nnc(CCCCCNC(=O)OC(C)(C)C)o1 | – | – | – | –
COc1ccc(S(=O)(=O)n2nc(OC(=O)c3cccs3)cc2N)cc1 | 38 | – | – | –
NC(=O)C1(N2CCCCC2)CCN(C(=O)Nc2ccccc2C(F)(F)F)CC1 | – | – | 25 | –
O=C(CN1CCOCC1)Nc1cccc(Cl)c1Cl | – | – | – | –
COc1ccc(CNC(=O)c2noc3c2CCCC3)cc1 | – | – | – | –
O=C(CCCn1c(=S)[nH]c2cc3c(cc2c1=O)OCO3)N1CCN(c2ccccc2)CC1 | – | – | – | –
Cc1cc(C(=O)Nc2c(C)nn(Cc3c(Cl)cccc3Cl)c2C)no1 | – | – | – | –
COc1ccccc1-c1cc(C(=O)Nc2cccnc2)no1 | 34 | – | – | –
COc1ccccc1-c1nc(-c2ccncc2)no1 | – | – | – | –
Cc1cc(NS(=O)(=O)c2ccc(NC(=O)COc3ccccc3Cl)cc2)no1 | – | – | – | –
O=S(=O)(Nc1cccnc1)c1cccs1 | – | – | – | 45
Cc1cc(NC(=O)c2cc3nc(C4CC4)cc(C(F)(F)F)n3n2)no1 | – | – | 22 | –
Cc1c(NC(=O)C2CCCN(S(=O)(=O)c3cnc[nH]3)C2)c(=O)n(-c2ccccc2)n1C (stereo not drawn) | – | – | – | 24.3
COc1cccc(-c2cc(C(=O)NCCN3CCOCC3)no2)c1 | – | – | – | –
Cc1nc2ccccn2c1P(=O)(N1CCCCC1)N1CCCCC1 | – | 20 | – | –
O=c1c2ccccc2nc2n1CCN2Cc1ccc(Cl)cc1 | – | – | – | –
CCCS(=O)(=O)c1c(S(=O)(=O)CCC)c2c3ccccc3ccn2c1C(N)=O | – | – | – | –
COc1cc(OC)cc(C(=O)Nc2cccc(N3CCCC3)c2)c1 | – | – | – | –
COc1ccc2c(c1)CCc1c(C(=O)NCc3ccc(F)cc3)noc1-2 | 93 | – | 44 | –
CCOC(=O)N1CCN(C(=O)c2ccc3c(=O)n(Cc4ccccc4)c(=S)[nH]c3c2)CC1 | – | – | – | 57
CCn1c(SCC(=O)N2CCOCC2)nnc1-c1cccs1 | – | – | – | 21
COc1ccc(Cl)cc1NC(=O)CCN1CCN(c2ccccc2C)CC1 | – | – | 67 | –
O=c1oc(-c2ccco2)nc2c1cnn2-c1ccccc1 | – | – | – | –
SMILES | CatG inh | FXIIa mix inh | C1s block | FXIa inh mix
O=C(CCCc1cccs1)N1CCN(S(=O)(=O)c2ccccc2Br)CC1 | – | – | – | –
CC1CCCCN1S(=O)(=O)c1ccc2c(c1)CCN2C(=O)C1CCC1 (stereo not drawn) | – | – | – | –
O=C(COC(=O)c1cnccn1)c1ccc(OC(=O)c2ccccc2)cc1 | – | – | 26 | –
O=C(NCCc1ccccc1)c1noc2c1CCc1ccccc1-2 | 101.0 | – | 26.4 | 36.3
CCCn1c(NCc2ccc(C)o2)nc2ccccc21 | – | – | – | 26
CCn1c(=O)c(C(C)=O)nc2ccccc21 | – | – | 22 | –
CC1CCN(S(=O)(=O)c2cccc(C(=O)NCc3cccs3)c2)CC1 | – | – | 23 | –
Cc1onc(-c2ccccc2)c1C(=O)NCCN1CCOCC1 | – | – | – | –
COc1ccc2c(c1)CCc1c(C(=O)Nc3ccn(Cc4ccc(C)cc4)n3)noc1-2 | 93.8 | – | – | –
CCOC(=O)c1sc(NCC2CCCO2)nc1C (stereo not drawn) | – | – | – | –
CC1CCCCC1NC(=O)CN1CCC(O)(c2ccc(F)cc2)CC1 (stereo not drawn) | – | – | – | –
CCCCNC(=O)NS(=O)(=O)c1ccc(NS(=O)(=O)c2ccccc2)cc1 | – | – | – | –
COc1ccc(C(c2nnnn2Cc2cccs2)N2CCN(c3ccc(F)cc3)CC2)cc1OC (stereo not drawn) | – | – | – | –
CCOC(=O)c1c(NC(=O)c2cccs2)sc2c1CC(C)(C)OC2 | – | – | – | 21
CCOc1ccc(C2C=C(c3ccc(C)cc3)Nc3ncnn32)cc1 (stereo not drawn) | – | – | – | 23
COC(=O)c1ccc(C(=O)Nc2ccc(N)cc2N)cc1 | – | – | – | 23.0
Cn1ncc2c1ncn1c(-c3ccccc3Cl)nnc21 | – | – | – | –
Cc1ccc(CS(=O)(=O)CCC(=O)N2CCOCC2)cc1 | – | – | – | –
Cc1ccc(-c2cc(C(=O)NCc3ccccn3)no2)cc1 | – | – | 65 | –
